The structures appear in SMILES notation. Values joined by “and” are separate entries in the source; they are usually repeats but may differ in a detail not shown here. Equal values may be shown once. Out of some 340,000 compounds screened, about 6,200 (1.8%) were called active. Another 10% or so got no clear call; they are omitted. The call rests on the fitted dose curve; in most records, active means well fitted activation curve with a large enough effect; inconclusive means small, poorly fitted or top-dose-only effect; inactive means no such curve, though single readings can be large or run the other way. Shown is part of a subset that was picked to be rich in actives. A call without a number means that no potency is given here.
Potency means the concentration at half of the fitted maximal effect.

The assay in a line: A quantitative high throughput screen for small molecules that induce DNA re-replication in SW480 colon adenocarcinoma cells. Further: nearly all actives have a fitted effect of over 55% in size. The conditions noted are these: Hoechst DNA content imaging, 48 h; series mostly up to 46.1 µM. The method in brief:
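First, 250 cells per well were seeded. Next, compound or vehicle (23 nL) was pinned in, plates sat 48 hr at 37 C. Finally Hoechst was added for 40 min before fluorescence scanning.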
For the compound `Fc1ccccc1CCNc1nnnn1-c1ccccc1`, the Potency result was “inactive”. For the compound `COc1cccc(/C=N/Nc2ccc(S(=O)(=O)Nc3ccccc3C(=O)O)cc2[N+](=O)[O-])c1O`, the Potency entry is “inactive”. For the compound `Oc1ccc(CNc2ccccc2O)cc1`, the Potency is 20.6 µM (active).

Regarding `O=C(COC(=O)c1ccc(O)cc1O)c1ccc2c(c1)OCCO2`, the Potency result is “inactive”. Turning to `COc1ccc(Nc2cc(C)nc(-n3nc(C)cc3C)n2)cc1`, the Potency is 7.31 µM (active). Still for that read-out and setting: the value for `Nc1cc(=O)n(Cc2ccccc2)c(=O)n1Cc1ccccc1` was “inactive”; that for `CCOc1cccc(=O)c2c(C)n(CC3CCCO3)c(C)c12` (stereo not given) was “inactive”. Still for that read-out and setting: to `Cc1cc(NC(=O)CSc2nnc(-c3ccco3)n2N)no1` belongs “inactive”; to `O=C(Nc1ccc(NC(=O)c2ccco2)c(Cl)c1)c1cccc([N+](=O)[O-])c1`, 0.651 µM (active). Same read-out and setting: the value for `CN1CCN(S(=O)(=O)c2ccc(NC(=S)NC(=O)C3CC3)cc2)CC1` was “inactive”; that for `c1ccc(-n2nnnc2N2CCOCC2)cc1` was “inactive”. On to `Cc1ccccc1NC(=O)c1cc(S(=O)(=O)Nc2cccc(C(=O)O)c2)ccc1Cl`, for which the Potency result is “inactive”.

For `COC(=O)COc1cccc2c(=O)n(CC(=O)NCCc3ccc(OC)c(OC)c3)ccc12`, the Potency result was “inactive”. As for `CCOC(=O)C1=C(CN2CCc3ccccc32)NC(=O)NC1c1ccc(Cl)cc1` (stereo not given), the Potency was 7.31 µM (active). Still for that read-out and setting: the value for `COc1cccc(CC(=NO)c2cccc(OC)c2)c1` was “inactive”. Still for that read-out and setting: to `CCCN(C(=O)COC(=O)CNS(=O)(=O)c1ccc(NC(C)=O)cc1)C1CCS(=O)(=O)C1` (stereo not given) belongs “inactive”; to `CCn1nc(C(=O)NNS(=O)(=O)c2cc(/C=C/C(=O)O)cc(OC)c2OC)c2ccccc2c1=O`, “inactive”; to `O=c1ccn([C@@H]2O[C@H](CNS(=O)(=O)c3cc4ccccc4s3)[C@@H](O)[C@H]2O)c(=O)[nH]1`, “inactive”. Regarding `COc1ccc(NC(=O)CN(C)C(=O)c2cccc(S(=O)(=O)N3CCN(c4ccccc4)CC3)c2)cc1`, the Potency result is “inactive”. As to `COc1cc2cc(C(=O)N/N=C/c3cccc(OC)c3OC)[nH]c2cc1OC`, the Potency entry was “inactive”. Still for that read-out and setting: to `C=CC[C@@H](Cc1ccc(F)cc1)C(=O)OC[C@H]1CCCN1C(=O)[C@H](CC=C)CC(=O)N(CCO)Cc1ccccc1` belongs “inactive”. Same read-out and setting: to `COc1cc2c(cc1OC)CN(C(=O)c1cc(=O)c3ccccc3o1)CC2` belongs 13 µM (active); to `COc1ccc(-c2nc3cnccn3c2NC(C)(C)CC(C)(C)C)cc1O`, “inactive”. Regarding `NC(=O)c1ncn([C@@H]2O[C@H](CN=C3NS(=O)(=O)c4ccccc43)[C@@H](O)[C@H]2O)n1`, the Potency result was “inactive”. As to `CCc1ccc2c(c1)C1(NN=C(c3ccccc3)S1)C(=O)N2` (stereo not given), the Potency was 10.3 µM (active).

Regarding `C=CC(COCc1ccccc1)N(CC(=O)OC)S(=O)(=O)c1cc(Br)ccc1OC` (stereo not given), the re-replication activation is 4.23% [at 9.22 µM] (inactive).

On to `CCN(c1ccccc1)S(=O)(=O)c1ccc(C(=O)Nc2ccccc2OC)cc1`, for which the Potency entry was “inactive”.

Consider `CCC1(C)COC(c2ccc(OC)c(OC)c2)OC1` (stereo not given), for which the Potency entry is “inactive”. On to `Cc1cccc(C)c1NC(=O)C(c1ccccc1)N1CC(=O)Nc2ccccc21` (stereo not given), for which the Potency entry was “inactive”. On the same count and under the same terms, the value for `Cc1cc([N+](=O)[O-])ccc1NS(=O)(=O)c1ccccc1` was “inactive”. Consider `CC(C)(C)OC(=O)C[C@H]1C/C=C\C[C@@H](CC(=O)N[C@H](CO)Cc2ccccc2)C(=O)NC[C@@H](c2ccccc2)OC1=O`, for which the Potency result was “inactive”. On the same count and under the same terms, the value for `CNc1nc(=O)n(C2CCCO2)cc1C` (stereo not given) was “inactive”; that for `CC12CCC(C(=O)N(c3cccc(Cl)c3)C1=O)C2(C)C` (stereo not given) was “inactive”. In the case of `COc1ccccc1NC(=O)N(O)C1(C#N)CCCCC1`, the Potency entry was “inactive”. In the case of `O=C(Cc1cccc2ccccc12)NCCC1=CCCCC1`, the Potency result is “inactive”. For the compound `Cc1cccc(NC(=O)c2cc([N+](=O)[O-])ccc2N2CCN(C)CC2)c1`, the Potency result was “inactive”. As to `O=c1nc(NO)ccn1C1CCCO1` (stereo not given), the Potency result is “inactive”. Still for that read-out and setting: the value for `COC(=O)Nc1nc2ccc(Sc3ccccc3)cc2[nH]1` was 640 nM (active) and 2.06 µM (active); that for `O=C(NNC(=O)C1CCCC1)c1ccc(F)cc1` was “inactive”.

As for `O=C(c1cnccn1)N1CCN(S(=O)(=O)c2cccc(Cl)c2)CC1`, the Potency result is “inactive”. The same measure, in the same setting: the value for `Cc1ccc(/C=C/C(=O)Nc2ccc([N+](=O)[O-])c(NC(=O)/C=C/c3ccc(C)o3)c2)o1` was “inactive”; that for `CCn1cc(CN2CCC(C(=O)Nc3cccc(-c4cccc(Cl)c4)c3)CC2)cn1` was 18.4 µM (active); that for `Cc1cc(NC(=O)COC(=O)/C=C/c2ccc(C)o2)no1` was “inactive”.

Take `Cc1c(/C=N\NC(=O)c2cc3ccccc3o2)c2ccccc2n1C`: the Potency was 9.2 µM (active). The same measure, in the same setting: the value for `Cn1c(=S)sc2ccc3ccccc3c21` was “inactive”; that for `Cc1ccc(C(=O)CSc2ccccc2C(=O)O)cc1` was “inactive”; that for `O=C1c2ccccc2C(=O)N1CCCCCCN1C(=O)c2ccccc2C1=O` was “inactive”. Same read-out and setting: the value for `CC[C@]12c3[nH]c4cc(CCC(=O)N(C)C)ccc4c3CCN1C(=O)[C@@H](CC(=O)NCc1ccco1)C[C@@H]2C(=O)N1CCN(C(=O)c2ccco2)CC1` was “inactive”; that for `CC(=O)c1ccc(Oc2cc(C)nc(-n3nc(C)cc3C)n2)cc1` was 1.84 µM (active); that for `Cc1cc(C(=O)N/N=C/c2cc([N+](=O)[O-])cc(C)c2O)n[nH]1` was “inactive”. On to `CC(Sc1nncn1C)C(=O)NCCC1=CCCCC1` (stereo not given), for which the Potency entry was “inactive”. The same measure, in the same setting: the value for `CC1Cc2ccccc2N1S(=O)(=O)c1cccc(C(=O)OCC(=O)N2CCOCC2)c1` (stereo not given) was “inactive”; that for `Nn1c(SCC(=O)NC2CCCc3ccccc32)nnc1C1CC1` (stereo not given) was “inactive”; that for `CCCNC(=O)CSc1nc(Cc2ccccc2)nc2ccccc12` was 9.2 µM (active). Same read-out and setting: to `CCCCCCCCNS(=O)(=O)CCNC1CCCCC1` belongs “inactive”; to `Cc1cc(C)nc(S/C=C/C(=O)c2ccccc2)n1`, 4.61 µM (active). Still for that read-out and setting: to `Cc1c(NC(=O)c2cccnc2)c(=O)n(-c2ccccc2)n1C` belongs “inactive”; to `CC(C)[C@@H](C(=O)OCC(=O)c1ccc2c(c1)NC(=O)CO2)N1C(=O)c2ccccc2C1=O`, “inactive”.

For the compound `Cc1ccc(NC(=O)CC(=O)Nc2ccc(C)cc2)cc1`, the Potency entry was “inactive”. On the same count and under the same terms, to `COc1cccc(NC(=O)CN(C)C(=O)/C=C/c2cn(-c3ccccc3)nc2-c2cccs2)c1` belongs “inactive”. On the same count and under the same terms, to `Cc1ccc(/C=N/NC(=S)NC2CCCCC2)o1` belongs “inactive”; to `CC1=CC(C)(C)Nc2ccc(OC(=O)CN3C(=O)C4CCCCC4C3=O)cc21` (stereo not given), 20.6 µM (active); to `CC1(C)N=C(N)NC(Nc2ccc(Cl)cc2)=N1`, “inactive”. The same measure, in the same setting: the value for `Cc1ccc(S(=O)(=O)N2CCCCC2)cc1C(=O)N(C)CC(=O)Nc1cccc(F)c1` was “inactive”; that for `COc1cccc(NC(=O)CSc2nnc(C3CCCCC3)n2N)c1` was “inactive”.

For `C=C1c2cccc(OC)c2O[C@H](C(=O)OCC)[C@@H]1CCCCCC`, the Potency was 20.6 µM (active). On to `CCCCOc1ccc(C(=O)NCC(=O)OCC(=O)c2c(N)n(C)c(=O)n(C)c2=O)cc1`, for which the Potency result was “inactive”.

With `Cc1cc(C)c(C=NNc2nc3c([nH]2)c(=O)n(C)c(=O)n3C)c(C)c1`, the Potency entry was “inactive”. On to `O=C(CC1NCCNC1=O)Nc1ccc(Oc2ccccc2)cc1` (stereo not given), for which the Potency entry was “inactive”. On to `Cc1ccc(NC(=O)COC(=O)C2CC2)cc1S(=O)(=O)N1CCOCC1`, for which the Potency result is “inactive”. Regarding `CCN(CC(=O)Nc1c(F)cccc1F)C(=O)Cc1cccs1`, the Potency result is “inactive”. `O=C(N[C@H]1C/C=C\C(c2cccc(F)c2)N(Cc2ccccc2)C(=O)C1)OCC1c2ccccc2-c2ccccc21` (stereo not given in full): the Potency result was “inactive”. For the compound `COc1ccccc1C1C2=C(COC2=O)Nc2cc3c(cc21)OCO3` (stereo not given), the Potency entry is “inactive”. For `Cc1ccc(CCNC(=O)c2ccc3nc4ccccc4c(=O)n3c2)cc1`, the Potency entry was “inactive”. `COc1ccc(CN2CCC(n3nccc3NC(=O)CCCc3ccccc3)CC2)cc1C`: the Potency was 18.4 µM (active). Still for that read-out and setting: the value for `COc1ccc(C(CNC(=O)COc2ccc([N+](=O)[O-])cc2)N2CCCCC2)cc1` (stereo not given) was “inactive”; that for `Cc1ccc(CN(C)CC(=O)Nc2cccc([N+](=O)[O-])c2)o1` was “inactive”. As for `NC(=O)c1ccc(NC(=O)COC(=O)c2c3c(nc4ccccc24)/C(=C\c2ccc4c(c2)OCO4)CCC3)cc1`, the Potency was 7.31 µM (active). Take `CC(=O)Nc1ccc(Nc2c3ccccc3nc3ccccc23)cc1`: the Potency was 18.4 µM (active). Turning to `Cc1cccc(N(CC(=O)N=Nc2c(O)[nH]c3ccccc23)S(C)(=O)=O)c1C`, the Potency entry is “inactive”.

`O=C(CNS(=O)(=O)c1ccc2c(c1)OCCCO2)N1CCN(c2ccc(F)cc2)CC1`: the Potency result is “inactive”. Regarding `CCCC(CNC(=O)COC(=O)C1=NNC(=O)CC1)c1ccc(Cl)cc1Cl` (stereo not given), the Potency entry was “inactive”. Turning to `O=C(COC(=O)COc1cc(Cl)c(Cl)cc1Cl)NC1CC1`, the Potency result was “inactive”.

Consider `Cc1ccc(Br)c(NS(=O)(=O)c2cccc(C(=O)N3CCNC(=O)C3)c2)c1`, for which the Potency result is “inactive”. On the same count and under the same terms, to `COc1ccccc1C(=O)CSc1cccc[n+]1[O-]` belongs “inactive”; to `Cc1ccc(OCC(=O)Nc2ccc(N3CCN(C(=O)c4ccco4)CC3)cc2)c(C)c1`, “inactive”. As to `COc1ccc(CCNC(=O)COc2cc(C)cc3oc(=O)c(C)c(C)c23)cc1OC`, the Potency result is “inactive”.

In the case of `CCOC(=O)C1=C(C)c2ccccc2OC1C(=O)OCC` (stereo not given), the Potency entry is “inactive”. Turning to `Cc1cccc(Nc2nc(-c3ccccc3)cs2)n1`, the Potency entry was “inactive”. Still for that read-out and setting: to `Cc1cccc(N2O[C@H]3C=CC2CCCC3)n1` belongs “inactive”.

On to `CCOc1ccc(S(=O)(=O)NCCSc2ccccc2)cc1`, for which the Potency result is “inactive”. The same measure, in the same setting: to `O=C(NOCc1ccccc1)c1cccc([N+](=O)[O-])c1` belongs “inactive”; to `COc1cc(CN2CCC(n3nccc3NC(=O)CCCc3ccccc3)CC2)ccc1O`, “inactive”; to `COc1ccc(C(CCN(Cc2ccc(OC)c(OC)c2)C(=O)CCl)c2ccccc2)cc1` (stereo not given), 23.1 µM (active). The same measure, in the same setting: to `COc1ccccc1C(=O)COC(=O)COc1ccc(C#N)cc1` belongs “inactive”; to `Cc1ccc(CCC(=O)Nc2ncc(Cc3cc(Cl)ccc3Cl)s2)o1`, 1.64 µM (active). As for `CC(=O)/C(=N\Nc1ccc(Cl)cc1Cl)Sc1cccc2cccnc12`, the Potency was 6.51 µM (active). Turning to `CCOC(=O)c1ccccc1NS(=O)(=O)c1c(C)nc2sccn2c1=O`, the Potency result is “inactive”.

`Cc1nc(N)nc(Cl)c1CCC1OCCO1`: the Potency result is “inactive”. Same read-out and setting: the value for `O=C(c1ccc(Cl)c(S(=O)(=O)N2CCCCCC2)c1)N1CCN(c2ccc(O)cc2)CC1` was “inactive”.

These data come from PubChem BioAssay AID624297 (National Center for Advancing Translational Sciences (NCATS), 2012).
